38 compounds from PubChem BioAssay (Tox21) can be followed below.

Each structure is given as a SMILES string. Inconclusive results are not listed. Activity calls are given as the source filed them. Unless noted, calls come from the whole dose curve.

A short description of the first experiment: qHTS assay to identify small molecule agonists of H2AX - cell viability counter screen (AID 1224847).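 Note: wild-type CHO-K1 cells; top concentration of the series differs between compounds; nearly all actives have a fitted effect of over 30% in size.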 Conditions: CHO-K1 viability, CellTiter-Glo luminescence, 3 h; series mostly up to 154 µM. In a few lines:
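After overnight plating of 1000 CHO-K1 cells per well, a 15-concentration compound series was applied for 3 hr at 37C. Luminescence from CellTiter-Glo, read following 30 min at room temperature, reflected cell viability.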
(In general: qHTS replaces the single test concentration by a dilution series.)
As for `CN(C)CCc1c[nH]c2ccc(C[C@H]3COC(=O)N3)cc12`, the outcome was inactive. Turning to `CCOC(=O)CC`, the outcome was inactive.

For `CCCCCCCCCCCCCCCC/C=C/C1CC(=O)OC1=O` (configuration not stated), the compound was classed as inactive.

For the compound `COC(=O)c1c(C)cc(O)c(C)c1O`, the compound was classed as inactive. The same measure, in the same setting: the entry for `O=C(O)COc1ccc2ccccc2c1` is “inactive”; for `Cc1cc2c(cc1CC(=O)c1sccc1S(=O)(=O)Nc1onc(C)c1Cl)OCO2` it is “inactive”. Still for that read-out and setting: the same measure for `C=CCOC(=O)CCCCCCCC`: “inactive”; for `C/C(Cl)=C/CCl`: “inactive”.

With `CCOC(=O)CN1CCCC1=O`, the call was inactive. Same read-out and setting: the same measure for `CCCCCCCCCCCBr`: “inactive”. In the case of `CCO/C=C1\N=C(c2ccccc2)OC1=O`, the compound was classed as inactive. For `CCOC(=O)c1ccc(N(C)C)cc1`, the compound was classed as inactive. On the same count and under the same terms, the same measure for `COc1cc(NS(=O)(=O)c2ccc(N)cc2)ncn1`: “inactive”; for `CCCCCCC(O)CO` (configuration not stated): “inactive”; for `O=Cc1ccccc1S(=O)(=O)O`: “inactive”. On the same count and under the same terms, the entry for `COc1cc(OC)cc(OC)c1` is “inactive”; for `Cc1ccc2cccnc2c1` it is “inactive”; for `CC(=O)OCC(=O)[C@@]1(O)CC[C@H]2[C@@H]3CCC4=CC(=O)C=C[C@]4(C)[C@H]3[C@@H](O)C[C@@]21C` it is “inactive”. Still for that read-out and setting: the same measure for `CC[N+](C)(CC)CC`: “inactive”; for `CCCCN=C(N)N=C(N)N`: “inactive”; for `CC1=C(O)C(=O)CO1`: “inactive”.

For `O=P(O)(O)C(O)(Cc1cccnc1)P(=O)(O)O`, the compound was classed as inactive. The same measure, in the same setting: the entry for `COC(=O)c1ccccc1Cl` is “inactive”; for `N#Cc1ccccc1C#N` it is “inactive”; for `CC1(C)C(=O)C(C)(C)C1=O` it is “inactive”. The same measure, in the same setting: the same measure for `N#Cc1cc(NC(=O)C(=O)O)c(Cl)c(NC(=O)C(=O)O)c1`: “inactive”; for `O=S(=O)(O)CC(O)CCl` (configuration not stated): “inactive”; for `C=CCN(CC=C)CC=C`: “inactive”. The same measure, in the same setting: the same measure for `O=C(OOC(=O)c1ccccc1)c1ccccc1`: “inactive”; for `CCOC(=O)COc1ccc2c(C)c(CCN(CC)CC)c(=O)oc2c1Cl`: “inactive”; for `CCN(CC)CC(=O)Oc1ccc(NC(C)=O)cc1`: “inactive”.

Regarding `Nc1ccc(C(=O)NCC(=O)O)cc1`, the compound was called inactive. Turning to `COC(C)(C)CC(C)=O`, the call was inactive. The same measure, in the same setting: the same measure for `C/C=C/C(=O)CCCC`: “inactive”; for `OCCC(F)(F)C(F)(F)C(F)(F)C(F)(F)C(F)(F)C(F)(F)F`: “inactive”; for `O=C1c2ccccc2C(=O)N1CO`: “inactive”.

Another experiment is described as follows: qHTS RealTime-Glo MT Cell Viability Assay in HepG2 cells - 24 hour (AID 1224867; active = well fitted cell-killing curve with a large enough effect in the repeat runs; note: nearly all actives have a fitted effect of over 50% in size). The conditions noted are these: RealTime-Glo luminescence; series mostly up to 76.8 µM. In a few lines:
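Real-time, nonlytic viability: 600 HepG2 cells/well mixed with NanoLuc enzyme plus prosubstrate; 5 h settle, compound (DMSO) added by pintool; luminescence monitored over 40 h at 37 C.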
As for `CN(C)CCc1c[nH]c2ccc(C[C@H]3COC(=O)N3)cc12`, the compound was called inactive. The same measure, in the same setting: the entry for `CCOC(=O)CC` is “inactive”. On the same count and under the same terms, the entry for `CCCCCCCCCCCCCCCC/C=C/C1CC(=O)OC1=O` (configuration not stated) is “inactive”. The same measure, in the same setting: the same measure for `O=C(O)COc1ccc2ccccc2c1`: “inactive”; for `Cc1cc2c(cc1CC(=O)c1sccc1S(=O)(=O)Nc1onc(C)c1Cl)OCO2`: “inactive”; for `C=CCOC(=O)CCCCCCCC`: “inactive”. Take `C/C(Cl)=C/CCl`: the outcome was inactive.

Regarding `CCOC(=O)CN1CCCC1=O`, the compound was classed as inactive.

`CCCCCCCCCCCBr`: the call was inactive. For the compound `CCO/C=C1\N=C(c2ccccc2)OC1=O`, the compound was classed as inactive. On the same count and under the same terms, the entry for `CCOC(=O)c1ccc(N(C)C)cc1` is “inactive”; for `CCCC(=O)C(CC)Sc1ccoc1C` (configuration not stated) it is “inactive”. `COc1cc(NS(=O)(=O)c2ccc(N)cc2)ncn1`: the outcome was inactive.

For `CCCCCCC(O)CO` (configuration not stated), the compound was classed as inactive.

As for `O=Cc1ccccc1S(=O)(=O)O`, the compound was classed as inactive.

On to `COc1cc(OC)cc(OC)c1`, for which the result was inactive. Same read-out and setting: the same measure for `Cc1ccc2cccnc2c1`: “inactive”; for `CC(=O)OCC(=O)[C@@]1(O)CC[C@H]2[C@@H]3CCC4=CC(=O)C=C[C@]4(C)[C@H]3[C@@H](O)C[C@@]21C`: “inactive”.

On to `CC[N+](C)(CC)CC`, for which the call was inactive. Same read-out and setting: the entry for `CCCCN=C(N)N=C(N)N` is “inactive”; for `O=S(=O)(O)c1ccc(Cl)cc1` it is “inactive”. On the same count and under the same terms, the entry for `O=P(O)(O)C(O)(Cc1cccnc1)P(=O)(O)O` is “inactive”. The same measure, in the same setting: the same measure for `COC(=O)c1ccccc1Cl`: “inactive”; for `N#Cc1ccccc1C#N`: “inactive”.

Regarding `CC1(C)C(=O)C(C)(C)C1=O`, the outcome was inactive. Take `N#Cc1cc(NC(=O)C(=O)O)c(Cl)c(NC(=O)C(=O)O)c1`: the compound was called inactive.

As to `O=S(=O)(O)CC(O)CCl` (configuration not stated), the result was inactive. On the same count and under the same terms, the entry for `C=CCN(CC=C)CC=C` is “inactive”. Turning to `O=C(OOC(=O)c1ccccc1)c1ccccc1`, the result was inactive. Same read-out and setting: the entry for `CCOC(=O)COc1ccc2c(C)c(CCN(CC)CC)c(=O)oc2c1Cl` is “inactive”.

In the case of `CCN(CC)CC(=O)Oc1ccc(NC(C)=O)cc1`, the call was inactive. Same read-out and setting: the same measure for `Nc1ccc(C(=O)NCC(=O)O)cc1`: “inactive”. On the same count and under the same terms, the same measure for `COC(C)(C)CC(C)=O`: “inactive”; for `C/C=C/C(=O)CCCC`: “inactive”; for `OCCC(F)(F)C(F)(F)C(F)(F)C(F)(F)C(F)(F)C(F)(F)F`: “inactive”.

In the case of `O=C1c2ccccc2C(=O)N1CO`, the result was inactive.
